# How the values were obtained:
# Experiment in all cases: SPOT peptide array binding signal intensity (averaged, normalized) (arbitrary units (background-subtracted, floor 0; scale differs between SH3 domains)); higher = stronger binding of the SH3 domain to the peptide
# AgAbp1 = target: AgAbp1
# Summary of the method: (§1)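 Spot intensities were captured after detection with anti-GST antibody, an HRP-linked anti-mouse secondary and luminol, and quantified with Genespotter. The probes were GST-fused SH3 domains from four yeast species, produced in E. coli BL21(DE3), purified on glutathione Sepharose and incubated at 10 μg/ml overnight at 4°C on cellulose-bound synthetic 15-mer peptides with cysteines replaced by serines. Binding signal is the normalized, background-subtracted spot intensity averaged over replicates, and its arbitrary units differ between domains.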
# AgBbc1 = target: AgBbc1
# Summary of the method: as §1
# AgBem1-D1 = target: AgBem1-D1
# Summary of the method: as §1
# AgBzz1-D1 = target: AgBzz1-D1
# Summary of the method: as §1
# AgBzz1-D2 = target: AgBzz1-D2
# Summary of the method: as §1
# AgCyk3 = target: AgCyk3
# Summary of the method: as §1
# AgFus1 = target: AgFus1
# Summary of the method: as §1
# AgHof1 = target: AgHof1
# Summary of the method: as §1
# AgHse1 = target: AgHse1
# Summary of the method: as §1
# AgLsb1 = target: AgLsb1
# Summary of the method: as §1
# AgLsb4 = target: AgLsb4
# Summary of the method: as §1
# AgMyo5 = target: AgMyo5
# Summary of the method: as §1
# AgNbp2 = target: AgNbp2
# Summary of the method: as §1
# AgRvs167 = target: AgRvs167
# Summary of the method: as §1
# AgSho1 = target: AgSho1
# Summary of the method: as §1
# AgSla1-D1-D2 = target: AgSla1-D1-D2
# Summary of the method: as §1
# AgSla1-D3 = target: AgSla1-D3
# Summary of the method: as §1
# CaAbp1-D1 = target: CaAbp1-D1
# Summary of the method: as §1
# CaAbp1-D2 = target: CaAbp1-D2
# Summary of the method: as §1
# CaBbc1 = target: CaBbc1
# Summary of the method: as §1
# CaBem1-D1 = target: CaBem1-D1
# Summary of the method: as §1
# CaBzz1-D1 = target: CaBzz1-D1
# Summary of the method: as §1
# CaBzz1-D2 = target: CaBzz1-D2
# Summary of the method: as §1
# CaCyk3 = target: CaCyk3
# Summary of the method: as §1
# CaFus1 = target: CaFus1
# Summary of the method: as §1
# CaHof1 = target: CaHof1
# Summary of the method: as §1
# CaHse1 = target: CaHse1
# Summary of the method: as §1
# CaLsb1 = target: CaLsb1
# Summary of the method: as §1
# CaLsb4 = target: CaLsb4
# Summary of the method: as §1
# CaMyo5 = target: CaMyo5
# Summary of the method: as §1
# CaNbp2 = target: CaNbp2
# Summary of the method: as §1
# CaRvs167 = target: CaRvs167
# Summary of the method: as §1
# CaRvs167-3 = target: CaRvs167-3
# Summary of the method: as §1
# CaSho1 = target: CaSho1
# Summary of the method: as §1
# CaSla1-D1-D2 = target: CaSla1-D1-D2
# Summary of the method: as §1
# CaSla1-D3 = target: CaSla1-D3
# Summary of the method: as §1
# ScAbp1 = target: ScAbp1
# Summary of the method: as §1
# ScBbc1 = target: ScBbc1
# Summary of the method: as §1
# ScBem1-D1 = target: ScBem1-D1
# Summary of the method: as §1
# ScBzz1-D1 = target: ScBzz1-D1
# Summary of the method: as §1
# ScBzz1-D2 = target: ScBzz1-D2
# Summary of the method: as §1
# ScCyk3 = target: ScCyk3
# Summary of the method: as §1
# ScFus1 = target: ScFus1
# Summary of the method: as §1
# ScHof1 = target: ScHof1
# Summary of the method: as §1
# ScHse1 = target: ScHse1
# Summary of the method: as §1
# ScLsb1 = target: ScLsb1
# Summary of the method: as §1
# ScLsb2 = target: ScLsb2
# Summary of the method: as §1
# ScLsb3 = target: ScLsb3
# Summary of the method: as §1
# ScLsb4 = target: ScLsb4
# Summary of the method: as §1
# ScMyo3 = target: ScMyo3
# Summary of the method: as §1
# ScMyo5 = target: ScMyo5
# Summary of the method: as §1
# ScNbp2 = target: ScNbp2
# Summary of the method: as §1
# ScPex13 = target: ScPex13
# Summary of the method: as §1
# ScRvs167 = target: ScRvs167
# Summary of the method: as §1
# ScSho1 = target: ScSho1
# Summary of the method: as §1
# ScSla1-D1-D2 = target: ScSla1-D1-D2
# Summary of the method: as §1
# ScSla1-D3 = target: ScSla1-D3
# Summary of the method: as §1
# SpAbp1-D1 = target: SpAbp1-D1
# Summary of the method: as §1
# SpBbc1 = target: SpBbc1
# Summary of the method: as §1
# SpBzz1-D1 = target: SpBzz1-D1
# Summary of the method: as §1
# SpBzz1-D2 = target: SpBzz1-D2
# Summary of the method: as §1
# SpCyk3 = target: SpCyk3
# Summary of the method: as §1
# SpHof1 = target: SpHof1
# Summary of the method: as §1
# SpHof1-2 = target: SpHof1-2
# Summary of the method: as §1
# SpHof1-3 = target: SpHof1-3
# Summary of the method: as §1
# SpHse1 = target: SpHse1
# Summary of the method: as §1
# SpLsb1 = target: SpLsb1
# Summary of the method: as §1
# SpLsb4 = target: SpLsb4
# Summary of the method: as §1
# SpMyo1 = target: SpMyo1
# Summary of the method: as §1
# SpNbp2 = target: SpNbp2
# Summary of the method: as §1
# SpPex13 = target: SpPex13
# Summary of the method: as §1
# SpRvs167 = target: SpRvs167
# Summary of the method: as §1
# SpSla1-D1-D2 = target: SpSla1-D1-D2
# Summary of the method: as §1
# SpSla1-D3 = target: SpSla1-D3
# Summary of the method: as §1
binder,measurement,setting,value
PALPSLPPPPLLNVD,SPOT peptide array binding signal intensity,AgAbp1,≤ 0
same,SPOT peptide array binding signal intensity,AgBbc1,0.5
same,SPOT peptide array binding signal intensity,AgBem1-D1,≤ 0
same,SPOT peptide array binding signal intensity,AgBzz1-D1,≤ 0
same,SPOT peptide array binding signal intensity,AgBzz1-D2,8.5
same,SPOT peptide array binding signal intensity,AgCyk3,≤ 0
same,SPOT peptide array binding signal intensity,AgFus1,≤ 0
same,SPOT peptide array binding signal intensity,AgHof1,1370
same,SPOT peptide array binding signal intensity,AgHse1,≤ 0
same,SPOT peptide array binding signal intensity,AgLsb1,≤ 0
same,SPOT peptide array binding signal intensity,AgLsb4,≤ 0
same,SPOT peptide array binding signal intensity,AgMyo5,2040
same,SPOT peptide array binding signal intensity,AgNbp2,≤ 0
same,SPOT peptide array binding signal intensity,AgRvs167,≤ 0
same,SPOT peptide array binding signal intensity,AgSho1,77.5
same,SPOT peptide array binding signal intensity,AgSla1-D1-D2,≤ 0
same,SPOT peptide array binding signal intensity,AgSla1-D3,≤ 0
same,SPOT peptide array binding signal intensity,CaAbp1-D1,12
same,SPOT peptide array binding signal intensity,CaAbp1-D2,22
same,SPOT peptide array binding signal intensity,CaBbc1,≤ 0
same,SPOT peptide array binding signal intensity,CaBem1-D1,≤ 0
same,SPOT peptide array binding signal intensity,CaBzz1-D1,≤ 0
same,SPOT peptide array binding signal intensity,CaBzz1-D2,1
same,SPOT peptide array binding signal intensity,CaCyk3,≤ 0
same,SPOT peptide array binding signal intensity,CaFus1,≤ 0
same,SPOT peptide array binding signal intensity,CaHof1,1170
same,SPOT peptide array binding signal intensity,CaHse1,0.25
same,SPOT peptide array binding signal intensity,CaLsb1,0.25
same,SPOT peptide array binding signal intensity,CaLsb4,≤ 0
same,SPOT peptide array binding signal intensity,CaMyo5,293
same,SPOT peptide array binding signal intensity,CaNbp2,≤ 0
same,SPOT peptide array binding signal intensity,CaRvs167,≤ 0
same,SPOT peptide array binding signal intensity,CaRvs167-3,≤ 0
same,SPOT peptide array binding signal intensity,CaSho1,8.5
same,SPOT peptide array binding signal intensity,CaSla1-D1-D2,≤ 0
same,SPOT peptide array binding signal intensity,CaSla1-D3,≤ 0
same,SPOT peptide array binding signal intensity,ScAbp1,≤ 0
same,SPOT peptide array binding signal intensity,ScBbc1,≤ 0
same,SPOT peptide array binding signal intensity,ScBem1-D1,≤ 0
same,SPOT peptide array binding signal intensity,ScBzz1-D1,15.5
same,SPOT peptide array binding signal intensity,ScBzz1-D2,10.5
same,SPOT peptide array binding signal intensity,ScCyk3,≤ 0
same,SPOT peptide array binding signal intensity,ScFus1,≤ 0
same,SPOT peptide array binding signal intensity,ScHof1,3250
same,SPOT peptide array binding signal intensity,ScHse1,128
same,SPOT peptide array binding signal intensity,ScLsb1,≤ 0
same,SPOT peptide array binding signal intensity,ScLsb2,≤ 0
same,SPOT peptide array binding signal intensity,ScLsb3,6.5
same,SPOT peptide array binding signal intensity,ScLsb4,≤ 0
same,SPOT peptide array binding signal intensity,ScMyo3,1950
same,SPOT peptide array binding signal intensity,ScMyo5,1820
same,SPOT peptide array binding signal intensity,ScNbp2,≤ 0
same,SPOT peptide array binding signal intensity,ScPex13,≤ 0
same,SPOT peptide array binding signal intensity,ScRvs167,≤ 0
same,SPOT peptide array binding signal intensity,ScSho1,542
same,SPOT peptide array binding signal intensity,ScSla1-D1-D2,≤ 0
same,SPOT peptide array binding signal intensity,ScSla1-D3,1.25
same,SPOT peptide array binding signal intensity,SpAbp1-D1,≤ 0
same,SPOT peptide array binding signal intensity,SpBbc1,1
same,SPOT peptide array binding signal intensity,SpBzz1-D1,94
same,SPOT peptide array binding signal intensity,SpBzz1-D2,1
same,SPOT peptide array binding signal intensity,SpCyk3,≤ 0
same,SPOT peptide array binding signal intensity,SpHof1,≤ 0
same,SPOT peptide array binding signal intensity,SpHof1-2,1210
same,SPOT peptide array binding signal intensity,SpHof1-3,326
same,SPOT peptide array binding signal intensity,SpHse1,≤ 0
same,SPOT peptide array binding signal intensity,SpLsb1,≤ 0
same,SPOT peptide array binding signal intensity,SpLsb4,≤ 0
same,SPOT peptide array binding signal intensity,SpMyo1,1260
same,SPOT peptide array binding signal intensity,SpNbp2,≤ 0
same,SPOT peptide array binding signal intensity,SpPex13,≤ 0
same,SPOT peptide array binding signal intensity,SpRvs167,0.5
same,SPOT peptide array binding signal intensity,SpSla1-D1-D2,≤ 0
same,SPOT peptide array binding signal intensity,SpSla1-D3,≤ 0
GPPPPLPPPLFPSSS,SPOT peptide array binding signal intensity,SpBzz1-D2,4.25
same,SPOT peptide array binding signal intensity,SpCyk3,≤ 0
same,SPOT peptide array binding signal intensity,SpHof1,≤ 0
same,SPOT peptide array binding signal intensity,SpHof1-2,≤ 0
same,SPOT peptide array binding signal intensity,SpHof1-3,≤ 0
same,SPOT peptide array binding signal intensity,SpHse1,40.8
same,SPOT peptide array binding signal intensity,SpLsb1,184
same,SPOT peptide array binding signal intensity,SpLsb4,225
same,SPOT peptide array binding signal intensity,SpMyo1,1290
same,SPOT peptide array binding signal intensity,SpNbp2,≤ 0
same,SPOT peptide array binding signal intensity,SpPex13,≤ 0
same,SPOT peptide array binding signal intensity,SpRvs167,1430
same,SPOT peptide array binding signal intensity,SpSla1-D1-D2,≤ 0
same,SPOT peptide array binding signal intensity,SpSla1-D3,≤ 0
PHNPSPFFPPPDFND,SPOT peptide array binding signal intensity,AgAbp1,≤ 0
same,SPOT peptide array binding signal intensity,AgBbc1,3
same,SPOT peptide array binding signal intensity,AgBem1-D1,16.5
same,SPOT peptide array binding signal intensity,AgBzz1-D1,5
same,SPOT peptide array binding signal intensity,AgBzz1-D2,22
same,SPOT peptide array binding signal intensity,AgCyk3,≤ 0
same,SPOT peptide array binding signal intensity,AgFus1,≤ 0
same,SPOT peptide array binding signal intensity,AgHof1,≤ 0
same,SPOT peptide array binding signal intensity,AgHse1,71
same,SPOT peptide array binding signal intensity,AgLsb1,3
same,SPOT peptide array binding signal intensity,AgLsb4,≤ 0
same,SPOT peptide array binding signal intensity,AgMyo5,610
same,SPOT peptide array binding signal intensity,AgNbp2,42
same,SPOT peptide array binding signal intensity,AgRvs167,0.667
same,SPOT peptide array binding signal intensity,AgSho1,≤ 0
same,SPOT peptide array binding signal intensity,AgSla1-D1-D2,≤ 0
same,SPOT peptide array binding signal intensity,AgSla1-D3,≤ 0
same,SPOT peptide array binding signal intensity,CaAbp1-D1,2
same,SPOT peptide array binding signal intensity,CaAbp1-D2,28
same,SPOT peptide array binding signal intensity,CaBbc1,14
same,SPOT peptide array binding signal intensity,CaBem1-D1,≤ 0
same,SPOT peptide array binding signal intensity,CaBzz1-D1,1.5
same,SPOT peptide array binding signal intensity,CaBzz1-D2,1.53e-05
same,SPOT peptide array binding signal intensity,CaCyk3,1
same,SPOT peptide array binding signal intensity,CaFus1,32.5
same,SPOT peptide array binding signal intensity,CaHof1,≤ 0
same,SPOT peptide array binding signal intensity,CaHse1,2
same,SPOT peptide array binding signal intensity,CaLsb1,≤ 0
same,SPOT peptide array binding signal intensity,CaLsb4,28
same,SPOT peptide array binding signal intensity,CaMyo5,112

# Reference: the supplement of paper PMC4466140
